Assay results as given in PubChem BioAssay (Tox21).
The source made the active and inactive calls. Calls come from the whole dose curve; as a rule, active = well fitted curve in the direction sought with a large enough effect in the repeat runs; inconclusive = weak or mixed curves; inactive = flat fitted curve, though single readings scatter.

experiment: qHTS assay to test for compound auto fluorescence at 535 nm (green) in HEK293 cells (AID 720680); settings: green autofluorescence 485/535 nm; series mostly up to 91.3 µM; fluorescence, % of fluorescein: at the top concentration
% is set by controls: 0 for no effect and ±100 for the full control effect.

For `CN=C(N)NC(=O)Nc1c(C)cccc1C`, which “fluorescence, % of fluorescein” value is on record?
Its value is -0.0188% [at 46 µM] (inactive).

For `Cc1ccc(N(CC2=NCCN2)c2cccc(O)c2)cc1`, which “fluorescence, % of fluorescein” value is on record?
The value was 0.0286% [at 46 µM] (inactive).

Which “fluorescence, % of fluorescein” value does the source give for `CCCCCCCCCCCCCOS(=O)(=O)O` here?
Its value is 0.0047% (inactive).

With `Cc1ccc2c(c1)CCCN2` as the molecule, how does the “fluorescence, % of fluorescein” value read?
The value was -0.04% (inactive).

With `CCCCCCCCCCCCCCN(C)C` as the molecule, how does the fluorescence, % of fluorescein read?
The fluorescence, % of fluorescein was 0.0258% [at 18.6 µM] (inactive).

For `[Cl][Nd]([Cl])[Cl]`, which “fluorescence, % of fluorescein” value is on record?
Its value is 0.0596% (inactive).

For `Nc1ccn([C@H]2CS[C@@H](CO)O2)c(=O)n1`, which outcome is on record?
Its outcome is “inactive”.

Which “fluorescence, % of fluorescein” value does the source give for `COC(=O)CC(C(C)=O)C(=O)OC` (centres undefined) here?
Its value is -0.029% (inactive).

For `CC(C)C(=O)OCCOc1ccccc1`, which “fluorescence, % of fluorescein” value is on record?
The value was 0.119% (inactive).

For `CCCCCc1ccco1`, which “fluorescence, % of fluorescein” value is on record?
The value was 0.0111% (inactive).

With `CC(C)C(O)C(C)(C)CO` (centres undefined) as the molecule, how does the “fluorescence, % of fluorescein” value read?
Its value is -0.0303% [at 95.7 µM] (inactive).

For `Cc1cccc(C)c1NC(=O)c1cc(S(N)(=O)=O)c(Cl)cc1O`, which “fluorescence, % of fluorescein” value is on record?
Its value is -0.0027% [at 46 µM] (inactive).

For `NC(=O)c1ccccc1[N+](=O)[O-]`, which “fluorescence, % of fluorescein” value is on record?
The value was 0.0503% [at 95.7 µM] (inactive).

Which “fluorescence, % of fluorescein” value does the source give for `CC(C)C1CCC(C(=O)N[C@H](Cc2ccccc2)C(=O)O)CC1` (some centres undefined) here?
Its value is -0.213% [at 46 µM] (inactive).

For `c1ccc(CCCc2ccncc2)cc1`, which “fluorescence, % of fluorescein” value is on record?
The value was 0.0396% (inactive).

For `CC[C@H]1OC(=O)[C@H](C)[C@@H](O[C@H]2C[C@@](C)(OC)[C@@H](O)[C@H](C)O2)[C@H](C)[C@@H](O[C@@H]2O[C@H](C)C[C@H](N(C)C)[C@H]2O)[C@](C)(O)C[C@@H](C)/C(=N\OCOCCOC)[C@H](C)[C@@H](O)[C@]1(C)O`, which outcome is on record?
Its outcome is “inactive”.

With `CC1CCc2nccnc21` (centres undefined) as the molecule, how does the “fluorescence, % of fluorescein” value read?
Its value is 0.027% (inactive).

For `O=C(O)CNC(=O)c1ccccc1I`, which “fluorescence, % of fluorescein” value is on record?
Its value is -0.0377% [at 46 µM] (inactive).

Which “fluorescence, % of fluorescein” value does the source give for `CC(C)N=C=NC(C)C` here?
Its value is 0.0259% (inactive).

With `Nc1nc(-c2ccc([N+](=O)[O-])cc2)cs1` as the molecule, how does the “fluorescence, % of fluorescein” value read?
The value was -0.11% (inactive).

Which “fluorescence, % of fluorescein” value does the source give for `Cc1ccccc1S(N)(=O)=O` here?
Its value is 0.0201% (inactive).

Which “fluorescence, % of fluorescein” value does the source give for `CC(=O)C(C)=O` here?
The value was -0.131% (inactive).

Which “fluorescence, % of fluorescein” value does the source give for `CC(=O)OCCC(C)CC(C)(C)C` (centres undefined) here?
The value was 0.0022% (inactive).

Which “fluorescence, % of fluorescein” value does the source give for `CC(=O)OCC1=C(C(=O)O)N2C(=O)[C@@H](NC(=O)CSc3ccncc3)[C@H]2SC1` here?
The value was -0.464% [at 46 µM] (inactive).

Which “fluorescence, % of fluorescein” value does the source give for `CNc1c2c(nn1C)CCCC2` here?
The value was 0.02% [at 46 µM] (inactive).

With `CCCCCCCCCCCSCC(=O)O` as the molecule, how does the “fluorescence, % of fluorescein” value read?
The value was -0.13% (inactive).

Which “fluorescence, % of fluorescein” value does the source give for `Cc1cccc2sc(N)nc12` here?
The value was -0.0803% [at 95.7 µM] (inactive).

With `CCCCCCC(O)CCCCCCCCCCC(=O)OC` (centres undefined) as the molecule, how does the “fluorescence, % of fluorescein” value read?
The value was -0.225% (inactive).

For `CC(C(=O)O)c1ccc(C(=O)c2cccs2)cc1` (centres undefined), which fluorescence, % of fluorescein is on record?
The fluorescence, % of fluorescein was 0.0235% [at 18.6 µM] (inactive).

For `COC(OC)OC`, which “fluorescence, % of fluorescein” value is on record?
Its value is 0.113% (inactive).

Which “fluorescence, % of fluorescein” value does the source give for `OCC(CO)n1cnc(-c2ccc(F)cc2)c1-c1ccnc(Oc2ccccc2)n1` here?
The value was -0.0459% (inactive).

With `CC(C)(C)S` as the molecule, how does the “fluorescence, % of fluorescein” value read?
Its value is -0.0436% [at 95.7 µM] (inactive).

Which “fluorescence, % of fluorescein” value does the source give for `CC(C)N(C)C` here?
The value was -0.0759% (inactive).

With `O=S(=O)(Cl)c1c(Cl)cccc1Cl` as the molecule, how does the “fluorescence, % of fluorescein” value read?
Its value is 0.047% (inactive).

With `O=[N+]([O-])C1(Br)COCOC1` as the molecule, how does the “fluorescence, % of fluorescein” value read?
The value was -0.0358% (inactive).

With `CC1=C2[C@@H]([C@H](C)CC[C@H]2/C=C(\C)C(=O)O)[C@H](O)C1` as the molecule, how does the “fluorescence, % of fluorescein” value read?
Its value is 0.0052% (inactive).

For `CN1CCCN(C(c2ccccc2)c2ccc(Cl)cc2)CC1` (centres undefined), which “fluorescence, % of fluorescein” value is on record?
The value was 0.0602% [at 46 µM] (inactive).

experiment: qHTS assay to test for compound auto fluorescence at 460 nm (blue) in HEK293 cell free culture (AID 720681); settings: cell-free medium, autofluorescence 405/460 nm (blue); series mostly up to 91.3 µM; fluorescence, % of fluorescent control: at the top concentration
Method in brief: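 Blue fluorescence (Ex 405/Em 460 nm, triamterene-equivalent) was read immediately after pin transfer of compound or DMSO into medium (DMEM, 10% FBS) without cells.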

For `CN=C(N)NC(=O)Nc1c(C)cccc1C`, which “fluorescence, % of fluorescent control” value is on record?
The value was -0.0468% [at 46 µM] (inactive).

Which “fluorescence, % of fluorescent control” value does the source give for `Cc1ccc(N(CC2=NCCN2)c2cccc(O)c2)cc1` here?
Its value is -0.0225% [at 46 µM] (inactive).

For `CCCCCCCCCCCCCOS(=O)(=O)O`, which “fluorescence, % of fluorescent control” value is on record?
The value was -0.0044% (inactive).

With `Cc1ccc2c(c1)CCCN2` as the molecule, how does the “fluorescence, % of fluorescent control” value read?
The value was 0.42% (inactive).

Which fluorescence, % of fluorescent control does the source give for `CCCCCCCCCCCCCCN(C)C` here?
The fluorescence, % of fluorescent control was 0.0125% [at 18.6 µM] (inactive).

Which “fluorescence, % of fluorescent control” value does the source give for `[Cl][Nd]([Cl])[Cl]` here?
Its value is -0.296% (inactive).

Which Potency does the source give for `Nc1ccn([C@H]2CS[C@@H](CO)O2)c(=O)n1` here?
Its Potency is “inactive”.

For `COC(=O)CC(C(C)=O)C(=O)OC` (centres undefined), which “fluorescence, % of fluorescent control” value is on record?
Its value is -0.0806% (inactive).

For `CC(C)C(=O)OCCOc1ccccc1`, which “fluorescence, % of fluorescent control” value is on record?
Its value is 0.0981% (inactive).

With `CCCCCc1ccco1` as the molecule, how does the “fluorescence, % of fluorescent control” value read?
The value was 0.61% (inactive).

Which “fluorescence, % of fluorescent control” value does the source give for `CC(C)C(O)C(C)(C)CO` (centres undefined) here?
Its value is -0.0367% [at 95.7 µM] (inactive).

For `Cc1cccc(C)c1NC(=O)c1cc(S(N)(=O)=O)c(Cl)cc1O`, which “fluorescence, % of fluorescent control” value is on record?
The value was 0.149% [at 46 µM] (inactive).

With `NC(=O)c1ccccc1[N+](=O)[O-]` as the molecule, how does the “fluorescence, % of fluorescent control” value read?
The value was 0.0089% [at 95.7 µM] (inactive).

With `CC(C)C1CCC(C(=O)N[C@H](Cc2ccccc2)C(=O)O)CC1` (some centres undefined) as the molecule, how does the “fluorescence, % of fluorescent control” value read?
Its value is 0.295% [at 46 µM] (inactive).

For `c1ccc(CCCc2ccncc2)cc1`, which “fluorescence, % of fluorescent control” value is on record?
Its value is 0.0163% (inactive).

For `CC[C@H]1OC(=O)[C@H](C)[C@@H](O[C@H]2C[C@@](C)(OC)[C@@H](O)[C@H](C)O2)[C@H](C)[C@@H](O[C@@H]2O[C@H](C)C[C@H](N(C)C)[C@H]2O)[C@](C)(O)C[C@@H](C)/C(=N\OCOCCOC)[C@H](C)[C@@H](O)[C@]1(C)O`, which Potency is on record?
Its Potency is “inactive”.

Which “fluorescence, % of fluorescent control” value does the source give for `CC1CCc2nccnc21` (centres undefined) here?
Its value is 0.0621% (inactive).

For `O=C(O)CNC(=O)c1ccccc1I`, which “fluorescence, % of fluorescent control” value is on record?
The value was -0.159% [at 46 µM] (inactive).

Which “fluorescence, % of fluorescent control” value does the source give for `CC(C)N=C=NC(C)C` here?
The value was -0.007% (inactive).

With `Nc1nc(-c2ccc([N+](=O)[O-])cc2)cs1` as the molecule, how does the “fluorescence, % of fluorescent control” value read?
Its value is -0.182% (inactive).

Which “fluorescence, % of fluorescent control” value does the source give for `Cc1ccccc1S(N)(=O)=O` here?
The value was -0.0037% (inactive).

With `CC(=O)C(C)=O` as the molecule, how does the “fluorescence, % of fluorescent control” value read?
The value was 0.107% (inactive).

Which “fluorescence, % of fluorescent control” value does the source give for `CC(=O)OCCC(C)CC(C)(C)C` (centres undefined) here?
Its value is 0.129% (inactive).

For `CC(=O)OCC1=C(C(=O)O)N2C(=O)[C@@H](NC(=O)CSc3ccncc3)[C@H]2SC1`, which “fluorescence, % of fluorescent control” value is on record?
Its value is -0.138% [at 46 µM] (inactive).

For `CNc1c2c(nn1C)CCCC2`, which “fluorescence, % of fluorescent control” value is on record?
The value was -0.186% [at 46 µM] (inactive).

Which “fluorescence, % of fluorescent control” value does the source give for `CCCCCCCCCCCSCC(=O)O` here?
The value was -0.0339% (inactive).

Which “fluorescence, % of fluorescent control” value does the source give for `Cc1cccc2sc(N)nc12` here?
Its value is -0.148% [at 95.7 µM] (inactive).

For `CCCCCCC(O)CCCCCCCCCCC(=O)OC` (centres undefined), which “fluorescence, % of fluorescent control” value is on record?
Its value is -0.119% (inactive).

With `CC(C(=O)O)c1ccc(C(=O)c2cccs2)cc1` (centres undefined) as the molecule, how does the fluorescence, % of fluorescent control read?
The fluorescence, % of fluorescent control was -0.0817% [at 18.6 µM] (inactive).

With `COC(OC)OC` as the molecule, how does the “fluorescence, % of fluorescent control” value read?
Its value is -0.0182% (inactive).

For `OCC(CO)n1cnc(-c2ccc(F)cc2)c1-c1ccnc(Oc2ccccc2)n1`, which “fluorescence, % of fluorescent control” value is on record?
Its value is -0.128% (inactive).

Which “fluorescence, % of fluorescent control” value does the source give for `CC(C)(C)S` here?
Its value is 0.0461% [at 95.7 µM] (inactive).

With `CC(C)N(C)C` as the molecule, how does the “fluorescence, % of fluorescent control” value read?
The value was -0.0388% (inactive).

For `O=S(=O)(Cl)c1c(Cl)cccc1Cl`, which “fluorescence, % of fluorescent control” value is on record?
The value was 0.401% (inactive).

For `O=[N+]([O-])C1(Br)COCOC1`, which “fluorescence, % of fluorescent control” value is on record?
Its value is -0.0003% (inactive).

For `CC1=C2[C@@H]([C@H](C)CC[C@H]2/C=C(\C)C(=O)O)[C@H](O)C1`, which “fluorescence, % of fluorescent control” value is on record?
Its value is -0.0838% (inactive).

With `CN1CCCN(C(c2ccccc2)c2ccc(Cl)cc2)CC1` (centres undefined) as the molecule, how does the “fluorescence, % of fluorescent control” value read?
The value was -0.009% [at 46 µM] (inactive).
